High-throughput results: PubChem BioAssay, National Center for Advancing Translational Sciences (NCATS)
The full list was thinned out, with hits kept by preference.
Sm TGR inh = S. mansoni TGR enzyme inhibition | Q962Y6 | purified TGR, DTNB reduction, TNB absorbance 405 nm | Potency, µM (titrated, usually from 114 µM), for the others: at the highest dose activity change, negative = inhibition, actives largely listed as inhibitors | hit rate 3% among 360,000; note: potency is the fitted concentration of half-maximal effect; % is set by controls: 0 for no effect and ±100 for the full control effect; nearly all actives have a fitted effect of over 60% in size
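Kinetic colorimetric format: TGR-catalysed, NADPH-driven DTNB reduction monitored via TNB absorbance. Enzyme dispensed at 20 nM; compound exposure 15 min at room temperature before reaction start.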
TbPYK inhibitor = blocks Trypanosoma brucei pyruvate kinase | TbPYK enzyme, Kinase-Glo Plus ATP luminescence, 45 min | Potency, µM (titrated, usually from 76.8 µM), for inactives: top-dose activity, negative = inhibition, actives largely listed as inhibitors | hit rate 0.12% among 410,000; note: potency is the fitted concentration of half-maximal effect; % is set by controls: 0 for no effect and ±100 for the full control effect; nearly all actives have a fitted effect of over 50% in size
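TbPYK + substrate in 50 mM TEA pH 7.2, 100 mM KCl, 10 mM MgCl2, 0.05% BSA, 0.01% Tween-20; cpd pinned; ADP 130 uM final; 45 min RT; Kinase-Glo Plus 10 min; luminescence endpoint.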
Shiga toxin inh = Shiga toxin inhibition. AID 2315. hit rate 9.2% among 290,000. Vero cells, Shiga toxin protein synthesis inhibition reporter. inhibition, % at 38.7 µM; in the data active = inhibition mostly above about 28%, no sharp cut-off; inactive = mostly below about 43%; note: 0% is about no effect
LmPK inhibitor = blocks Leishmania mexicana pyruvate kinase activity. Q27686. purified LmPK, Kinase-Glo ATP luminescence, 1 h. Potency, µM (titrated, usually from 57.5 µM), for the others: at the highest dose activity change, negative = inhibition, hits mostly inhibitors. hit rate 0.37% among 290,000. AID 1721; note: potency is the fitted concentration of half-maximal effect; % is set by controls: 0 for no effect and ±100 for the full control effect
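0.1 nM LmPK, 0.5 mM PEP, 0.1 mM ADP; 50 mM imidazole pH 7.2, 7 mM MgCl2, 50 mM KCl; 1 h RT. Kinase-Glo luminescence readout, normalized to no-enzyme (full inhibition) and uninhibited wells.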
Cycloheximide cs = affects cycloheximide protein synthesis inhibition readout, counter-screen | cell reporter, cycloheximide protein synthesis inhibition counterscreen | max response, % | hit rate 12% among 300,000 | AID 2314; in the data active = max response mostly above about 13%, no sharp cut-off; inactive = mostly below about 14%; note: read at 38.3 µM for the half of the compounds with a filed dose; 0% is about no effect
FBPA Giardia inh = inhibitors of Giardia lamblia fructose-1,6-bisphosphate aldolase; A8B2U2; purified Giardia FBPA; Potency, µM (doses to about 59.6 µM), for the others: at the top dose activity, negative = inhibition, actives largely listed as inhibitors; hit rate 0.71% among 290,000; note: potency is the fitted concentration of half-maximal effect; % is set by controls: 0 for no effect and ±100 for the full control effect; nearly all actives have a fitted effect of over 55% in size
Target sequence (A8B2U2 whole entry, looked up): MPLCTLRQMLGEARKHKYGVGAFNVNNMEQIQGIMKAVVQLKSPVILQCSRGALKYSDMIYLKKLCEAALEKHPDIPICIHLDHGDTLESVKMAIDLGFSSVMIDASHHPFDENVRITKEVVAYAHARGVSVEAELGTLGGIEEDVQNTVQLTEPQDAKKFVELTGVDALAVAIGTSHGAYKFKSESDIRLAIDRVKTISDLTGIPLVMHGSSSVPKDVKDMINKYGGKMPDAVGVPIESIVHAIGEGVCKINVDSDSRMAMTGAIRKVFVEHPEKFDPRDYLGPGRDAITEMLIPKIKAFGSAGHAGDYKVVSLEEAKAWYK
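40 nM FBPA preincubated 10 min at RT with compound (up to 57.5 uM final), then substrate plus GAPDH/TPI/NAD/arsenate coupling and diaphorase/resazurin added. Fluorescence read after 20 min at RT, 525/598 nm.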
An asterisk follows results filed as active; [ ] = dose if it differs, or a comment. Unless noted, calls come from the whole dose curve; as a rule, active = well fitted curve in the direction sought with a large enough effect; inconclusive = small, poorly fitted or top-dose-only effect, or another doubt; inactive = no such curve, though single readings can be large; an effect the other way counts as inactive or inconclusive.

What do the screens show for `COc1cccc(N2C(C(C)=O)=NN(c3ccccc3)C2c2ccc(N3CCOCC3)cc2)c1` (configuration not stated)?
Sm TGR inh: 1%; TbPYK inhibitor: -21%; Shiga toxin inh: 69*; LmPK inhibitor: 2%; Cycloheximide cs: 64*; FBPA Giardia inh: -10%

What do the screens show for `O=C(CSc1nc(-c2ccccc2Cl)ns1)Nc1ccc2c(c1)OCO2`?
Sm TGR inh: -1%; TbPYK inhibitor: -5%; Shiga toxin inh: 23; LmPK inhibitor: 1%; Cycloheximide cs: 15*; FBPA Giardia inh: -3%

How did COC(=O)c1c(C)[nH]c(C(=O)CC#N)c1C do in these assays?
Sm TGR inh: 21%; TbPYK inhibitor: -13%; Shiga toxin inh: -10; LmPK inhibitor: 10%; Cycloheximide cs: 5; FBPA Giardia inh: -3%

How did Cc1cccc(NC(=S)NNC(=O)c2ccccc2Br)c1 do in these assays?
Sm TGR inh: -10%; TbPYK inhibitor: -16%; Shiga toxin inh: 78*; LmPK inhibitor: -5%; Cycloheximide cs: 20*; FBPA Giardia inh: 26%

How did Cn1/c(=N/N=C/c2ccc(N3CCOCC3)cc2)sc2ccccc21 do in these assays?
Sm TGR inh: -11%; TbPYK inhibitor: 1%; Shiga toxin inh: 71*; LmPK inhibitor: 7%; Cycloheximide cs: 37*; FBPA Giardia inh: -17%

Results for COCc1cc(=O)[nH]c(SCCS(=O)(=O)c2ccc(C)cc2)n1 ?
Sm TGR inh: -7%; TbPYK inhibitor: -15%; Shiga toxin inh: -7; LmPK inhibitor: 6%; Cycloheximide cs: 1; FBPA Giardia inh: 4%

What do the screens show for `COc1cc(OC)c(/C=N/N2CCN(c3ccccc3OC)CC2)c(OC)c1`?
Sm TGR inh: -20%; TbPYK inhibitor: 1%; Shiga toxin inh: 65*; LmPK inhibitor: -5%; Cycloheximide cs: 24*; FBPA Giardia inh: 0%

What do the screens show for `CCCn1ccnc1SC(C)C(=O)Nc1c(C)n(C)n(-c2ccccc2)c1=O` (configuration not stated)?
Sm TGR inh: -20%; TbPYK inhibitor: -7%

How did Cc1ccc(CNC(=O)[C@H]2C[C@@H]2[C@H](NP(=O)(c2ccccc2)c2ccccc2)c2ccccc2)o1 do in these assays?
Sm TGR inh: 50µM*; TbPYK inhibitor: -2%; Shiga toxin inh: 3; LmPK inhibitor: 2%; Cycloheximide cs: -1; FBPA Giardia inh: 1%

Results for Cc1c(O)ccc2cc(S(=O)(=O)c3ccccc3)c(=O)oc12 ?
Sm TGR inh: -28%; TbPYK inhibitor: -1%; Shiga toxin inh: -1; LmPK inhibitor: 4%; Cycloheximide cs: 0; FBPA Giardia inh: 13%

How did CCN(CC)S(=O)(=O)c1ccc(OC)c(NC(=O)CSCc2c(C)noc2C)c1 do in these assays?
TbPYK inhibitor: 5%

Results for O=C(c1ccc(-c2ccccc2)cc1)N1CCN(c2ccccc2)CC1 ?
Sm TGR inh: 0%; TbPYK inhibitor: 6%; Shiga toxin inh: 28; LmPK inhibitor: 2%; Cycloheximide cs: 13*; FBPA Giardia inh: -3%

How did CCOc1ccc(NC(=O)c2c(NCc3cccnc3)sc3c2CCC(C)C3)cc1 (configuration not stated) do in these assays?
Sm TGR inh: -34%; TbPYK inhibitor: 14µM*

How did CC1=C(C)C(=O)C(C(CCCCCC(=O)O)c2ccccc2)=C(C)C1=O (configuration not stated) do in these assays?
TbPYK inhibitor: -4%

What do the screens show for `O=C(c1ccco1)N1CCN(c2ncnc3c2oc2ccccc23)CC1`?
Sm TGR inh: -15%; TbPYK inhibitor: -3%; Shiga toxin inh: 63*; LmPK inhibitor: -1%; Cycloheximide cs: 41*; FBPA Giardia inh: 2%

How did COC(=O)CCN(c1ccccc1)C(CNS(=O)(=O)c1ccccc1)c1ccccc1 (configuration not stated) do in these assays?
Sm TGR inh: 1%; TbPYK inhibitor: -2%

What do the screens show for `O=C1CCC(C(=O)NCCN2C(=O)S/C(=C\c3cccnc3)C2=O)=NN1`?
Sm TGR inh: -12%; TbPYK inhibitor: -8%; Shiga toxin inh: -23; LmPK inhibitor: -6%; Cycloheximide cs: -2; FBPA Giardia inh: -10%

How did O=C(Nc1cccnc1)c1cnn2cccnc12 do in these assays?
Sm TGR inh: -1%; TbPYK inhibitor: 1%; Shiga toxin inh: 24; LmPK inhibitor: -3%; Cycloheximide cs: 0; FBPA Giardia inh: -1%

How did CCOC(=O)Oc1c(OC)cc(C(=O)O[C@@H]2C[C@@H]3CN4CCc5c([nH]c6cc(OC)ccc56)[C@H]4C[C@@H]3[C@H](C(=O)OC)[C@H]2OC)cc1OC do in these assays?
Sm TGR inh: -9%; TbPYK inhibitor: 1%
